Rows were chosen to be rich in hits. Some 2.8% of all compounds tested hit in one or more screens of this group.
KLK7 zymogen act: proKLK7 (human) activation, primary screen | P49862 | purified proKLK7, EDANS-DABCYL substrate fluorescence; 100% is mature enzyme control, 0% vehicle | activation, % at 7 µM | hit rate 0.9% among 370,000;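 active means activation above the mean of all tested compounds plus 3 SD, computed per campaign excluding outliers beyond control limits, cut at about 13% in these data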
Target sequence (P49862 whole entry, looked up): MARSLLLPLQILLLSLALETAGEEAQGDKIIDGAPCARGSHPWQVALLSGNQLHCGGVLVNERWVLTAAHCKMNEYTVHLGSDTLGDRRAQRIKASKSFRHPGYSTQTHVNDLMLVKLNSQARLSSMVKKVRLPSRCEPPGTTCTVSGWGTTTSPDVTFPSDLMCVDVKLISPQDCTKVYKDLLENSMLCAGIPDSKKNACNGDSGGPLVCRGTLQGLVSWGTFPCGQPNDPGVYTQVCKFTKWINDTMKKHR
PP5 inh: PP5 (human) phosphatase inhibition; hit rate 0.18% among 320,000; inhibition, % at 6.7 µM; purified PP5c, OMFP substrate fluorescence;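 active means inhibition above the campaign's mean inhibition across all tested compounds plus 3 SD, cut at about 9.5% in these data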;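 further: 0% = DMSO only and 100% = 100 µM cantharidin control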
Rev-erbA mod: modulators of human Rev-erb alpha DNA binding; activity, % at 10 µM; AID 1259318; Rev-erbα–FITC-DNA binding, fluorescence polarization, 90 min; hit rate 0.79% among 370,000; P20393;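 active means activity above about 14%, limit read from the data; passing the limit was not always enough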;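 further: 0% = DMSO wells with 35 nM protein and 100% = DMSO wells with 750 nM protein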
GASC-1 inh: inhibitors of human GASC-1 (JMJD2C) demethylase | Q9H3R0 | GST-JMJD2C(1-420) H3K9me3 demethylation, DELFIA europium | inhibition, % at 2.35 µM | hit rate 0.069% among 330,000;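 active means more than half of a compound's replicate wells show inhibition beyond 50%, single wells judged on their own value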;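 further: signal counts dimethyl H3K9 product captured on neutravidin plate; 0% = median of DMSO wells and 100% = 0.3 times that DMSO median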
PG9 binder: binds the HIV-1 gp120 antibody PG9. hit rate 0.43% among 360,000. inhibition, % at 6.7 µM. AID 624416. TR-FRET gp120-PG9 antibody binding; in the data active means inhibition above about 8.5%
PP1 counter: PP1-alpha (human) inhibition in PP5 counter-screen; hit rate 0.9% among 320,000; P62136; purified PP1alpha, OMFP fluorescence; inhibition, % at 6.7 µM; AID 2235;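 active means inhibition above the mean inhibition of all tested compounds plus 3 SD, computed separately for each screening campaign, cut at about 15% in these data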
Target sequence (P62136 whole entry, looked up): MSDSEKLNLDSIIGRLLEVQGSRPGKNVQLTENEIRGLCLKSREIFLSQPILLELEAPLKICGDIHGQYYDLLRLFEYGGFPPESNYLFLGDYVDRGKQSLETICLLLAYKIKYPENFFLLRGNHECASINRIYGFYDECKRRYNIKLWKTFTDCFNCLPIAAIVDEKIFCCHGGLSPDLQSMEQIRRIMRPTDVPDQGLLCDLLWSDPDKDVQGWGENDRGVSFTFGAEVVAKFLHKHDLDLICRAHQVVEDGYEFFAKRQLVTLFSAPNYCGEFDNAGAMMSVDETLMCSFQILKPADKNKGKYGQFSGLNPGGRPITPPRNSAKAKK
PG9 bind confirm: PG9 antibody binding, confirmed | hit rate 90% among 1,500 | AID 651571 | inhibition, % at 6.7 µM | TR-FRET PG9 antibody binding, biochemical | shares compounds with PG9 binder; in the data active means inhibition above about 9%
PGV04 counter: PGV04 control antibody binding, counter-screen. shares compounds with PG9 binder. TR-FRET PGV04 antibody-gp120 binding, biochemical. inhibition, % at 6.7 µM. hit rate 95% among 1,500. AID 651604; in the data active means inhibition above about 9.5%
PG9 bind DR: small molecules binding HIV-1 gp120 antibody PG9; shares compounds with PG9 binder; TR-FRET PG9 antibody-gp120 binding inhibition; IC50, µM; 95 tested, under 10 active; AID 651848; in the data active means IC50 below about 10 µM
PGV04 binding DR: PGV04 binding, dose response counter-screen; shares compounds with PG9 binder; TR-FRET binding to control antibody PGV04; IC50, µM; hit rate 20% among 95
PG126 DR counter: PG126 binding, dose response counter-screen | shares compounds with PG9 binder | TR-FRET binding to antibody PG126, counterscreen | IC50, µM | hit rate 20% among 95
An asterisk follows results filed as active; i = inactive; . = not tested or not shown. Unless noted, no stated cut-off is given here; in the data, active means IC50 below about 9 µM; inactive means the rest.

SMILES	KLK7 zymogen act	PP5 inh	Rev-erbA mod	GASC-1 inh	PG9 binder	PP1 counter	PG9 bind confirm	PGV04 counter	others
O=C(Nc1cccnc1)c1cc(-c2ccc3c(c2)OCO3)on1	1	-1	3	4	12*	3	10*	22*
Cc1ccc(-c2c(C#N)c(N)n(-c3ccccc3)c(=O)c2C#N)cc1	0	-1	0	-2	-1	-5	.	.
Cc1cccc(/N=C/c2sc3ccccc3c2O)n1	0	1	4	-6	-6	0	.	.
CSc1ccc(C#N)cc1NC(=O)c1ccc(Cl)cc1Cl	1	0	10	12	11*	2	19*	24*
CCCCCCCCN1CN2Cc3ccc(C)cc3C2CS1(=O)=O (stereo not drawn)	0	.	-3	.	.	.	.	.
Cc1cccc2nc(-c3ccccc3)c(-c3ccc(CN4CCC5(CC4)CNc4ccccc45)cc3)nc12	0	.	-6	.	1	.	.	.
CN(C)S(=O)(=O)c1ccc(N2CCCC2)c(C(=O)NCc2cccc(C(F)(F)F)c2)c1	0	0	7	8	12*	2	17*	25*
O=C(Nc1ccccc1)c1ccc(-c2ccc(F)cc2)s1	0	0	19	10	19*	-4	20*	28*
O=C(CSC1=N/C(=C/c2ccco2)C(=O)N1c1ccc(OC(F)F)cc1)NC1CCS(=O)(=O)C1 (stereo not drawn)	0	-2	4	1	0	-4	.	.
O=C(Nc1nc(-c2ccc(Cl)s2)cs1)c1ccco1	1	2	.	1	-3	2	.	.
C#CCn1c(=NC(=O)c2ccco2)sc2cccc(Cl)c21	-1	6	18	1	16*	0	16*	45*
CC(=O)O[C@]1(C(C)=O)CCC2C3C[C@H](C)C4=CC(=O)CC[C@]4(C)C3CC[C@@]21C (stereo partly drawn)	.	.	2	.	.	.	.	.
O=C(NCC(c1ccc(F)cc1)N1CCOCC1)c1ccc(OCc2ccccc2)cc1 (stereo not drawn)	1	.	0	-1	17*	.	17*	22*
CC(C)c1ccc(NC(=O)O[C@H]2CC[C@@]34CCCN3C(=O)CCC[C@H]4[C@H]2C)cc1	.	.	-1	.	.	.	.	.
N#CCCCc1cn(-c2cccc(-c3noc4c3C(=O)N(CC(=O)N3CCOCC3)CC4)c2)nn1	0	.	9	.	.	.	.	.
CCc1nnc(NC(=O)c2ccc(Cl)c(S(=O)(=O)N3CCc4ccccc4C3)c2)s1	0	-2	21	2	20*	-1	24*	34*
CC(C)(C)C1=Nn2c(nnc2-c2ccc(C(C)(C)C)cc2)SC1	1	.	-6	.	.	.	.	.
COc1ccc2c(c1)[C@]1(C(=O)N2C)C2=C(CCCC2=O)Oc2cc(C)oc(=O)c21	1	.	3	.	-1	.	.	.
CCOc1cccc2cc(C(=O)Nc3cc(C)on3)c(=O)oc12	0	5	9	1	15*	2	33*	37*
Cc1nc(SCC(=O)Nc2ccccc2Cl)c2c(C)c(C)sc2n1	0	-1	16	.	19*	2	12*	17*
CN(c1ccc(F)cc1)S(=O)(=O)c1ccc2[nH]cc(C(=O)O)c(=O)c2c1	-2	1	-5	-5	9.6*	15	16*	19*
CCC(C)NC(=O)CSc1nc2ccsc2c(=O)n1-c1ccc(OC)cc1 (stereo not drawn)	0	2	5	-2	2	-1	.	.
COc1ccc(C)cc1NC(=O)CSc1nnc(-c2ccc(Br)cc2)o1	1	3	9	-3	11*	-2	19*	26*
Cc1ccc2[nH]c3c(=S)nc[nH]c3c2c1	1	3	-4	9	72*	-1	44*	21*	PG9 bind DR=>67;PGV04 binding DR=i;PG126 DR counter=i
N#CC1=C(N)Oc2cc(N)ccc2C1c1cccnc1 (stereo not drawn)	1	3	0	2	-1	-1	.	.
SMILES	KLK7 zymogen act	PP5 inh	Rev-erbA mod	GASC-1 inh	PG9 binder	PP1 counter	PG9 bind confirm	PGV04 counter	others
COc1ccc(CC(=O)OCc2cc3ccccc3[nH]c2=O)cc1	-1	0	-2	2	0	-4	.	.
COC(=O)C1=C(C)N(C)C(=NCc2ccc(OC)cc2)NC1c1cccc(Cl)c1 (stereo not drawn)	0	.	-7	.	-1	.	.	.
COc1ccc(-n2c(SCC(=O)NC3CCCCCC3)nnc2-c2ccncc2)cc1	0	.	-4	.	.	.	.	.
CNC(=O)c1ccccc1C1(O)c2ccccc2CCc2ccccc21	0	.	-3	.	0	.	.	.
Nn1c(SCC(=O)Nc2ccc(OCc3ccccc3)cc2)nnc1-c1cc(-c2ccc(F)cc2)n[nH]1	0	.	9	.	.	.	.	.
Cc1ccc(NC(=O)COC(=O)c2ccc(-n3cccn3)cc2)cc1C	-1	-1	-8	.	13*	2	18*	29*
Cc1onc(-c2c(F)cccc2Cl)c1C(=O)Nc1nccs1	0	0	1	-174	0	-1	.	.
c1ccc(Cc2nnc(Sc3ccccc3)c3ccccc23)cc1	1	4	3	-1	29*	-3	29*	36*
CCCC(=O)Nc1ccc(C(=O)Nc2ccc([N+](=O)[O-])cc2OC)cc1	0	3	-2	-10	10*	-2	9.5*	17*
Cc1c(C(=O)Nc2nccs2)oc2ccc(Br)cc12	0	.	13	2	10*	.	12*	15*
COc1ccc2oc(C(=O)Nc3nc(C)cs3)c(C)c2c1	-75	0	2	3	8.8*	0	13*	17*
COC(=O)c1ccc(C23CC4(C2)[C@H](CN(Cc2cccnc2)[C@@H]4c2ccccc2)C3c2ccccc2)cc1 (stereo partly drawn)	0	3	6	0	-1	8	.	.
COc1ccc(/C=N\NC(=O)Cc2cccs2)c(OC)c1OC	0	.	-5	.	.	.	.	.
CCOc1ccc(N(CC(=O)NCc2ccc(F)cc2)C(=O)c2snc(C(N)=O)c2N)cc1	0	1	3	2	9.4*	-3	18*	25*
O=C(CCc1ccccc1)Nc1nc2ccc(S(=O)(=O)N3CCOCC3)cc2s1	1	-1	10	3	12*	8	22*	31*

Compound activity deposited in PubChem by several laboratories.
